# High-throughput results deposited in PubChem by several laboratories.
# Rows were chosen to be rich in hits. Some 4% of all compounds tested hit in one or more screens of this group.
# PAX8 reporter: inhibitors of PAX8 transcriptional activity in RMG-I cells; RMG-I TPO-luciferase reporter, SteadyGlo, 24 h; inhibition, % at 12.6 µM; 360,000 tested, 1.2% active;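 active = mean replicate inhibition at least 60% with every replicate also reaching 60%; inconclusive = only one of the two criteria is met; inactive = mean below 60% and not all replicates reaching 60%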;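 also: luciferase light reporting Pax8 driven TPO promoter activity; plate controls were median of neutral control wells for no effect and mitoxantrone controls for full effect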
# Beta cell apopt: beta cell apoptosis inhibition | INS-1E cytokine-induced death, ATP luminescence, 48 h; percent of positive-control rescue, neutral wells zero | 300,000 tested, 0.8% active | protection from apoptosis, % (no concentration beside the values);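 active = Every replicate reaches about 75%, or at least half do and their mean reaches it too, limit read from the data; inconclusive = At least half of replicates reach the limit but their mean does not; inactive = Under half of replicates reach the limit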;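 also: 0% = cytokine-treated negative control wells and 100% = positive control rescue; higher means more ATP so stronger rescue from cytokine killing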
# CSC inhib: blocks cancer stem cells | inhibition, % at 7.5 µM | cancer stem cell-like cells viability, luminescence | 300,000 tested, 1.1% active; in the data active = inhibition above about 75%; inconclusive = no clear call, values can overlap the other calls; tested in HMLE shEcad cells
# Mdm2 MdmX PPI: inhibitors of human Mdm2/MdmX interaction; O15151+Q00987; SaOS-2 split-luciferase Mdm2/MdmX complementation, luminescence; inhibition, % at 8 µM; 330,000 tested, 3% active; AID 485346;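 active = inhibition of at least 50% at 8 µM in the primary screen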
# Target sequence (O15151 whole entry, looked up): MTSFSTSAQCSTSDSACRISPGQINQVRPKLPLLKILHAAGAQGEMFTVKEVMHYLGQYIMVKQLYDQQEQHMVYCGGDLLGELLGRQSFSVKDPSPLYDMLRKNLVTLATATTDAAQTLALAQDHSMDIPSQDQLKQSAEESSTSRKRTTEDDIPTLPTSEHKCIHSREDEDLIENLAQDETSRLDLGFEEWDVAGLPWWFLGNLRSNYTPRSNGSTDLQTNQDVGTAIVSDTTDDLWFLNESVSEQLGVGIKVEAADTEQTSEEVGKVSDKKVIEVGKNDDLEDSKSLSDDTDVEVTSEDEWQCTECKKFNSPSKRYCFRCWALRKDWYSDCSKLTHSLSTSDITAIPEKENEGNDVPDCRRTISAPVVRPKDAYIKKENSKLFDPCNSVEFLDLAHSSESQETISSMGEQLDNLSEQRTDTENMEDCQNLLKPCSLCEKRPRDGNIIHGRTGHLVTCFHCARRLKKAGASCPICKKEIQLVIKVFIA
# Target sequence (Q00987 whole entry, looked up): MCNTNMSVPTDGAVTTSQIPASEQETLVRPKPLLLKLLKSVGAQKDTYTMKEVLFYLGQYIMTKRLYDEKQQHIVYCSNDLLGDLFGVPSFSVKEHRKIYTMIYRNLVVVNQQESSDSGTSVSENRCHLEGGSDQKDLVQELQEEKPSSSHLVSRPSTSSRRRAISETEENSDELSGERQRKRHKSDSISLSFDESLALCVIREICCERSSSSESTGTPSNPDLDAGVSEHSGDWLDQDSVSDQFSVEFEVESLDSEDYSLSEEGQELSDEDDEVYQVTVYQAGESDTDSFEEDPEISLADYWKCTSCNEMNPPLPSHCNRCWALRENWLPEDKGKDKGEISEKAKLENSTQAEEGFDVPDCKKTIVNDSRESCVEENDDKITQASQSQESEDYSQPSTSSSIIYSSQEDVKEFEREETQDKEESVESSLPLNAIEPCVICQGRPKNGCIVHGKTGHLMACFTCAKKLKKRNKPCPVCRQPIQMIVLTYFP
# Gli-Sufu block: Gli-Sufu pathway antagonism | Sufu-KO-LIGHT fibroblasts, Gli luciferase reporter luminescence | inhibition, % at 5 µM | 340,000 tested, 0.74% active;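 active = inhibition above about 55%, limit read from the data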;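 also: 0% = DMSO-treated cells and 100% = wells with medium but no cells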
# Shn3 3UTR inh: reduces Shn3 3'UTR luciferase signal in osteoblasts | Clone20 osteoblast Shn3 3'UTR firefly luciferase, 24 h | inhibition, % at 12.5 µM | 360,000 tested, 0.52% active;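 active = mean inhibition of at least 75% with every replicate also reaching 75%; inconclusive = mean inhibition at least 75% but some replicate below; inactive = mean inhibition below 75%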;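 also: 0% = median of neutral control wells and 100% = pilot-screen positive control compound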
# An asterisk follows results filed as active; ? = inconclusive; / = not tested or not shown.
SMILES,PAX8 reporter,Beta cell apopt,CSC inhib,Mdm2 MdmX PPI,Gli-Sufu block,Shn3 3UTR inh
CCOc1ccc(NC(=O)C(=O)NCc2ccncc2)cc1,15,-8,-3,18,-35,-18
Cc1csc(NC(=O)c2ccc(COc3ccccc3)o2)n1,-69,0,79*,-19,10,-32
CN(C)c1ccc(/C=C/c2ccc3ccccc3n2)cc1,/,76*,84*,/,28,88*
CCCC(c1nnnn1Cc1ccco1)N1CCN(c2cc(Cl)ccc2C)CC1 (stereo not given),/,2,136*,-1,16,4
c1ccc(CN=C(NCc2ccccc2)NCc2ccccc2)cc1,13,/,/,/,25,83*
CSc1ccccc1C(=O)Nc1cc(C)ccc1C,-20,-15,78*,28,-8,12
CO[C@H]1CN(C)C(=O)c2ccc(NC(=O)C3CCCCC3)cc2OC[C@@H](C)N(Cc2nccs2)C[C@@H]1C,0,/,/,/,/,/
CC1=NN(c2ccccc2)C(=O)/C1=C/c1c(O)n(-c2ccc(F)c(Cl)c2)[nH]c1=O,/,1,103*,-47,-45,/
CCCN1C[C@H](C)[C@@H](OC)CN(C)C(=O)c2cc(NC(=O)Nc3c(C)noc3C)ccc2OC[C@H]1C,-18,/,/,/,/,/
Cc1ccc(-c2ccc([C@H]3[C@@H](CO)N4CCCCN(S(=O)(=O)c5cccc(C)c5)C[C@H]34)cc2)cc1,73*,/,/,/,/,/
CC1(C)N=C(N)N=C(N)N1c1ccc(CCCCc2ccccc2)cc1,68*,/,/,/,/,89*
COc1ccc(OC)c(C(=O)CSc2nccc(-c3ccc(Br)cc3)n2)c1,/,-8,79*,23,4,4
COc1cccc(-c2ccc(C3[C@H]4CNC[C@@H]3N4C(=O)Nc3ccccc3F)cc2)c1 (stereo not given in full),-17,/,/,/,/,/
O=C(NCc1cccc(F)c1)[C@@H]1[C@@H](CO)[C@@H]2Cn3c(cccc3=O)[C@H]1N2,-9,/,/,/,/,/
CCCC(=O)Nc1ccc2c(c1)C(=O)N(C)C[C@H](OC)[C@@H](C)CN(C(=O)c1ccncc1)[C@@H](C)CO2,5,/,/,/,/,/
O=C(NC1CCCN(Cc2ccc(Cl)cc2)C1)c1c(F)cccc1F (stereo not given),9,/,-6,15,13,-13
Cc1ccc(N/N=C/c2cccnc2)cc1,-27,-3,?,-34,-78,-79
CC(C)c1nnc(NC(=O)CCc2ccccc2)s1,-47,2,4,-4,-7,-6
O=C(C[C@H]1C[C@H]2c3cc(NC(=O)C4CCOCC4)ccc3O[C@H]2[C@@H](CO)O1)NCc1cccnc1,-2,/,/,/,/,/
C[C@H]1CCCCO[C@H](CN(C)S(=O)(=O)c2ccccc2)[C@@H](C)CN([C@@H](C)CO)C(=O)c2cc(NC(=O)Nc3ccc(C(F)(F)F)cc3)ccc2O1,68*,/,/,/,/,/
CCC(=O)NC(c1ccco1)c1cc(Br)c2cccnc2c1O (stereo not given),35,/,/,/,/,38
Cc1ccc(S(=O)(=O)N(C)C[C@@H]2OCCCC[C@@H](C)Oc3ccc(NS(=O)(=O)c4ccc(Cl)cc4)cc3C(=O)N([C@H](C)CO)C[C@H]2C)cc1,77*,/,/,/,/,/
CCOC(=O)C1(CCc2ccccc2)CCN(Cc2ccn[nH]2)CC1,1,-3,5,7,12,-24
Cn1c2ccccc2c(=O)c2cc(C#Cc3ccccn3)ccc21,-183,-3,82*,-146,-32,-64
COc1cccc(-n2c(SCC(=O)Nc3cc(C)on3)nc3ccccc3c2=O)c1,/,1,-3,8,7,12
SMILES,PAX8 reporter,Beta cell apopt,CSC inhib,Mdm2 MdmX PPI,Gli-Sufu block,Shn3 3UTR inh
Cc1ccc(S(=O)(=O)Nc2ccc3c(c2)CC(=O)N([C@H](C)CO)C[C@@H](C)[C@H](CN(C)C(=O)NC2CCCCC2)O3)cc1,13,/,/,/,/,/
Cc1ccc(S(=O)(=O)N(C)C[C@@H]2Oc3ccc(NC(=O)C4CC4)cc3CC(=O)N([C@@H](C)CO)C[C@@H]2C)cc1,28,/,/,/,/,/
Oc1ccc(N=Nc2ccc3c(c2)OCCO3)c(O)c1,-45,4,84*,-76,-27,27
Oc1cccc(C(O)CNCc2ccc(OCc3ccc(Cl)cc3Cl)cc2)c1 (stereo not given),-8,5,78*,6,10,23
C[C@H]1CN([C@@H](C)CO)C(=O)c2cc(NC(=O)C3CC3)ccc2O[C@H]1CN(C)C(=O)Nc1ccc2c(c1)OCO2,-21,/,/,/,/,/
CS(=O)(=O)N(CC(=O)N/N=C/c1ccccc1C(=O)O)c1cccc(Cl)c1Cl,-14,-6,-9,6,16,-18
CC(C)NC(=O)Nc1ccc2c(c1)C(=O)N([C@H](C)CO)C[C@H](C)[C@H](CN(C)CC1CCCCC1)O2,0,/,/,/,/,/
COC(=O)C[C@@H]1C[C@H]2c3cc(NC(=O)Nc4ccc(F)cc4)ccc3O[C@H]2[C@H](CO)O1,-9,/,/,/,/,/
CCN(CC)C1Oc2cc3c(cc2C(c2cc(OC)c(O)c(OC)c2)C1C)OCO3 (stereo not given),2,/,/,/,15,-37
Cc1cccc(NNC(=O)C(=O)NNc2cccc(C)c2)c1,10,1,93*,12,1,-45
C#CCn1cc(/C=N/Nc2nc3ccccc3[nH]2)c2ccccc21,/,55,92*,15,-24,22
Cc1ccc(S(=O)(=O)Nc2ccc3c(c2)C(=O)N([C@@H](C)CO)C[C@@H](C)[C@@H](CN(C)C(=O)Nc2cccc4ccccc24)OCCCC[C@H](C)O3)cc1,10,/,/,/,/,/
Nc1nonc1C(=O)NCCNCc1cc(Br)ccc1OCc1ccc(F)cc1,/,62,3,19,48,90*
Cn1c(=O)n(Cc2ccc(F)cc2)c(=O)c2c1nc1n2CCCN1C1CCCCC1,/,11,78*,43,12,31
CC[C@@H](C)[C@H](NC(=O)OCc1ccccc1)c1nnc([C@@H](NC(=O)OCc2ccccc2)[C@@H](C)CC)o1,46,15,-3,-9,38,30
COc1ccc(CCNc2ncnc3sc(C)cc23)cc1OC,41,107*,3,10,69*,89*
